According to the supplement of paper PMC9262897, “Low-cost anti-mycobacterial drug discovery using engineered E. coli” (Nature Communications, 2022):
Counter-ions that a name gives are not always drawn. ± gives the standard deviation of the averaged measurements.

Tests used:
Assay in all cases: growth (OD600 after 10 h); higher = more growth (less inhibition)
[1] = system: E. coli TESEC Alr+ wild-type control; settings: compound 0.1 mM; raw OD600 reference: median of DMSO wells 0.241, cell-free background 0.041
Description: (§1)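 TESEC Mtb Alr E. coli, or the Alr+ wild-type control, in 384-well plates with Prestwick library compounds at 0.1 mM and 1% DMSO, across arabinose induction levels of 1E3 to 1E7 nM. Growth is read as OD600 after 10 h at 37 °C in triplicate biological replicates.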

E. coli TESEC Mtb Alr [2] = settings: compound 0.1 mM
Description: as §1

E. coli TESEC Mtb Asd = settings: compound 0.1 mM
Description: (§2)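 TESEC E. coli strains in which the native enzyme is deleted and replaced by arabinose-inducible Mtb Asd, DapB, CysH or TrpD, each grown in its selective medium. Strains were screened against the Prestwick library at 0.1 mM and 1% DMSO in 384-well format at low and high arabinose induction. Growth is read as OD600 after 10 h in triplicate.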

E. coli TESEC Mtb DapB = settings: compound 0.1 mM
Description: as §2

E. coli TESEC Mtb Alr [3] = settings: compound 0.1 mM; remark: listed apart in the source
Description: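 TESEC Mtb Alr E. coli (ΔaraC ΔtolC ΔentC Δalr ΔdadX, arabinose-inducible Mtb Alr) or the Alr+ wild-type control strain, grown in defined M9-fructose medium without D-alanine in 96-well plates with Prestwick library compounds at 0.1 mM and 1% DMSO. Low Alr induction is 0.1 µM arabinose and high induction is 10 mM arabinose.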

[4] = arabinose 1000 nM, raw OD600 reference: median of DMSO wells 0.294, cell-free background 0.041
[5] = arabinose 10000 nM, raw OD600 reference: median of DMSO wells 0.264, cell-free background 0.041
[6] = arabinose 100000 nM, raw OD600 reference: median of DMSO wells 0.201, cell-free background 0.041
[7] = arabinose 1000000 nM, raw OD600 reference: median of DMSO wells 0.193, cell-free background 0.041
[8] = arabinose 10000000 nM, raw OD600 reference: median of DMSO wells 0.146, cell-free background 0.041
[9] = arabinose induction (level): High, raw OD600 reference: median of DMSO wells 0.331, cell-free background 0.041
[10] = arabinose induction (level): Low, raw OD600 reference: median of DMSO wells 0.417, cell-free background 0.041
[11] = arabinose induction (level): High, raw OD600 reference: median of DMSO wells […], cell-free background 0.041
[12] = arabinose induction (level): Low, raw OD600 reference: median of DMSO wells 0.227, cell-free background 0.041
[13] = arabinose 100 nM, raw OD600 reference: median of DMSO wells 0.413, cell-free background 0.052
[14] = arabinose 10000000 nM, raw OD600 reference: median of DMSO wells […], cell-free background 0.052

| Structure (SMILES) | growth [1] | growth (E. coli TESEC Mtb Alr [2]; [4]) | growth (E. coli TESEC Mtb Alr [2]; [5]) | growth (E. coli TESEC Mtb Alr [2]; [6]) | growth (E. coli TESEC Mtb Alr [2]; [7]) | growth (E. coli TESEC Mtb Alr [2]; [8]) | growth (E. coli TESEC Mtb Asd; [9]) | growth (E. coli TESEC Mtb Asd; [10]) | growth (E. coli TESEC Mtb DapB; [11]) | growth (E. coli TESEC Mtb DapB; [12]) | growth (E. coli TESEC Mtb Alr [3]; [13]) | growth (E. coli TESEC Mtb Alr [3]; [14]) |
| --- | --- | --- | --- | --- | --- | --- | --- | --- | --- | --- | --- | --- |
| C[C@@H]1C[C@@H]([C@H](O)CC2CC(=O)NC(=O)C2)C(=O)[C@@H](C)C1 [Cycloheximide] | 0.25 ± 0.014 | 0.314 ± 0.018 | 0.268 ± 0.006 | 0.195 ± 0.009 | 0.186 ± 0.011 | 0.157 ± 0.0081 | 0.469 ± 0.0092 | 0.443 ± 0.042 | 0.231 ± 0.031 | 0.258 ± 0.027 | 0.394 ± 0.033 | 0.33 ± 0.013 |
| CCC1(CC)C(=O)C=CNC1=O [Pyrithyldione] | 0.223 ± 0.0058 | 0.295 ± 0.026 | 0.289 ± 0.0059 | 0.207 ± 0.017 | 0.2322 ± 0.0018 | 0.152 ± 0.0058 | 0.398 ± 0.047 | 0.438 ± 0.018 | 0.205 ± 0.014 | 0.23 ± 0.01 | 0.389 ± 0.009 | 0.398 ± 0.025 |
| C[C@]12CC[C@H]3[C@@H](CCC4=CC(=O)CC[C@@H]43)[C@@H]1CC[C@@H]2O [Nandrolone] | 0.154 ± 0.0082 | 0.201 ± 0.014 | 0.226 ± 0.012 | 0.118 ± 0.0031 | 0.0814 ± 0.0003 | 0.115 ± 0.0021 | 0.106 ± 0.0027 | 0.267 ± 0.1 | 0.1471 ± 0.0014 | 0.159 ± 0.0037 | 0.408 ± 0.0099 | 0.211 ± 0.0078 |
| C[C@@]12N[C@@H](Cc3ccccc31)c1ccccc12 [(-)-MK 801 hydrogen maleate] | 0.226 ± 0.014 | 0.29 ± 0.013 | 0.247 ± 0.0096 | 0.138 ± 0.0052 | 0.113 ± 0.0073 | 0.132 ± 0.0029 | 0.244 ± 0.014 | 0.514 ± 0.039 | 0.213 ± 0.036 | 0.221 ± 0.018 | 0.412 ± 0.017 | 0.2863 ± 0.0016 |
| Oc1cc(Cl)ccc1Oc1ccc(Cl)cc1Cl [Triclosan] | 0.0414 ± 0.0012 | 0.0413 ± 0.0016 | 0.04137 ± 0.00025 | 0.04127 ± 0.00015 | 0.0423 ± 0.0022 | 0.04107 ± 0.00021 | 0.0494 ± 0.0062 | 0.04643 ± 0.00015 | 0.0466 ± 0.0004 | 0.0475 ± 0.0016 | 0.052 ± 0.0048 | 0.054 ± 0.001 |
| O=C(O)CCCc1ccc(N(CCCl)CCCl)cc1 [Chlorambucil] | 0.2478 ± 0.002 | 0.296 ± 0.0033 | 0.263 ± 0.0054 | 0.206 ± 0.0083 | 0.191 ± 0.0081 | 0.135 ± 0.0069 | 0.258 ± 0.086 | 0.288 ± 0.096 | 0.209 ± 0.023 | 0.259 ± 0.023 | 0.429 ± 0.0069 | 0.326 ± 0.016 |
| CN1[C@@H]2C[C@@H](OC(=O)[C@H](CO)c3ccccc3)C[C@H]1[C@@H]1O[C@@H]12 [Scopolamine hydrochloride] | 0.252 ± 0.0082 | 0.321 ± 0.023 | 0.292 ± 0.011 | 0.207 ± 0.012 | 0.182 ± 0.0041 | 0.157 ± 0.0084 | 0.469 ± 0.011 | 0.453 ± 0.025 | 0.201 ± 0.031 | 0.228 ± 0.03 | 0.408 ± 0.016 | 0.36 ± 0.01 |
